Experimental data as given in the supplement of paper PMC11732987, “Enantioselective OTUD7B fragment discovery through chemoproteomics screening and high-throughput optimisation” (Communications Chemistry, 2025).

Columns and labels:
Test in all cases: log2 ratio of Biotin-Ahx-Ub-VS probe labelling (fragment/DMSO); higher = less target engagement (more negative = stronger competition), active = hit call of the paper (q ≤ 0.05, log2 ratio ≤ -1)
Conditions in all cases: compound concentration: 200 uM; treatment time: 3 h
[1] = target: T1, ALG13 (UniProt Q9NP73)
T1 sequence (whole entry): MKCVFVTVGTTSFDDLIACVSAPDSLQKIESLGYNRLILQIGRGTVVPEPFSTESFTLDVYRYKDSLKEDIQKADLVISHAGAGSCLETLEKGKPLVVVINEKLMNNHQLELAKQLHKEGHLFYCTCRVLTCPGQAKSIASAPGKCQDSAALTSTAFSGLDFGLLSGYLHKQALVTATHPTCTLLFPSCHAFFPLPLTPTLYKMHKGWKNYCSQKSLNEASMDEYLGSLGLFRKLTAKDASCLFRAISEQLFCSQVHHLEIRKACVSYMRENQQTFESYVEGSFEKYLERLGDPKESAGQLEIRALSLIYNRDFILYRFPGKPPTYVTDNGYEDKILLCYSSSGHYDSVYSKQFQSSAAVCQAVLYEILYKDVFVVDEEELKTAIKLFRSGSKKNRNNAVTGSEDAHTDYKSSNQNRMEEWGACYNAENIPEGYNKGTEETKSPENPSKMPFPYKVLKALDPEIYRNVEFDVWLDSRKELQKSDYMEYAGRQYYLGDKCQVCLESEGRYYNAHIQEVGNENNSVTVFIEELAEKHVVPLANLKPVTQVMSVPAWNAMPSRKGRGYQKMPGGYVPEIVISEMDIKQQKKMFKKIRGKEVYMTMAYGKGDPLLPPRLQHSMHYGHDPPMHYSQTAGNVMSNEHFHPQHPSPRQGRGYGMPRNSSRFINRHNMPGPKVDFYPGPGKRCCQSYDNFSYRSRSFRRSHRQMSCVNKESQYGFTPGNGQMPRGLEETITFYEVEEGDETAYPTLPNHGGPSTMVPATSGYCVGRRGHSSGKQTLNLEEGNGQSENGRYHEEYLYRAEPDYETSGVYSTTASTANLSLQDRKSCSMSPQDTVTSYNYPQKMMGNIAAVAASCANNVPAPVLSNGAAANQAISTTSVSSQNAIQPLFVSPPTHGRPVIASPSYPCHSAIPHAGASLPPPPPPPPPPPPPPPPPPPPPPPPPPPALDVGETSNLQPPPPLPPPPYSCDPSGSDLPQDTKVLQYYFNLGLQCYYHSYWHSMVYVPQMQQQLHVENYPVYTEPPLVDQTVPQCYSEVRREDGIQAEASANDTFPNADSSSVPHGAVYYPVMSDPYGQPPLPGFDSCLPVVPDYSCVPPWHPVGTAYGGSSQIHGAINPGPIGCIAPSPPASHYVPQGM
How it was run: (§1)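 The table lists average log2 ratios of fragment over vehicle, from an unpaired t-test on global-median-normalised Spectronaut label-free quantities. Proteins with ≥2 unique peptides were used. Samples were HEK293T lysate (495 µg) treated in triplicate with fragment at 200 µM or vehicle for 3 h, then with Biotin-Ahx-Ub-VS (0.5 µM final) for 1 h, with labelled DUBs NeutrAvidin-enriched and run by diaPASEF LC-MS/MS.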

[2] = target: ATXN3 (UniProt P54252)
How it was run: as §1

[3] = target: T2, BAP1 (UniProt Q92560)
T2 sequence (whole entry): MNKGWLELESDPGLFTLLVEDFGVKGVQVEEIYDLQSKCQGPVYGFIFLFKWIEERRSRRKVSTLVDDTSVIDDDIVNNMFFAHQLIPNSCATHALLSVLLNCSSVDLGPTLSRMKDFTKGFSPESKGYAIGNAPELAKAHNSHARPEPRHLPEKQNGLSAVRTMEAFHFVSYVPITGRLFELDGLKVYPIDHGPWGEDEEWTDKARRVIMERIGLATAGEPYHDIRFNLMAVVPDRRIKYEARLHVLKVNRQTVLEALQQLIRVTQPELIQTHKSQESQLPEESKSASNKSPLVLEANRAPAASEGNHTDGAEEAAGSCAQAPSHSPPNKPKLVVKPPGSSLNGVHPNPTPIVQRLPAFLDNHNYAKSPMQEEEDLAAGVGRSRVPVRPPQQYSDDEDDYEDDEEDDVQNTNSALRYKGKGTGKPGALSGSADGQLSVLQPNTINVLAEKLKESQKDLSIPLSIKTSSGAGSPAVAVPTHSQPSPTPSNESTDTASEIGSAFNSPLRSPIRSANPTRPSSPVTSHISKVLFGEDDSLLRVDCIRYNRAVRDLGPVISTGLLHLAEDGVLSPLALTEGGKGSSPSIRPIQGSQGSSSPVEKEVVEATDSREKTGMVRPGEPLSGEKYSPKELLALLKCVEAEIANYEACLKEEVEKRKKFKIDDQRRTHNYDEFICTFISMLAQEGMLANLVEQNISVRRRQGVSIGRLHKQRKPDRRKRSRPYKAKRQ
How it was run: as §1

[4] = target: EIF3F (UniProt O00303)
How it was run: as §1

[5] = target: EIF3H (UniProt O15372)
How it was run: as §1

[6] = target: T3, FAM105A (UniProt Q9NUU6)
T3 sequence (whole entry): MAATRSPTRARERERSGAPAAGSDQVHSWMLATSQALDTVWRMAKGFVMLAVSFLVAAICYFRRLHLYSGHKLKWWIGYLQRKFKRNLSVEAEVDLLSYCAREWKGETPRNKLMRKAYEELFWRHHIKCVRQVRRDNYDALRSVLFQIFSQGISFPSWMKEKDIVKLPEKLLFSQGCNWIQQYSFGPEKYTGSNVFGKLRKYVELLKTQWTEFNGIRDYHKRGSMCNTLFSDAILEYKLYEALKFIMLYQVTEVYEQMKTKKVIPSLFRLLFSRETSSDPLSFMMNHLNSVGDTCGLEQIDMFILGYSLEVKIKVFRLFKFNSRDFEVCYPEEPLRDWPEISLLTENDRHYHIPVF
How it was run: as §1

[7] = target: OTUB1 (UniProt Q96FW1)
How it was run: as §1

[8] = target: T4, OTUD4 (UniProt Q01804)
T4 sequence (whole entry): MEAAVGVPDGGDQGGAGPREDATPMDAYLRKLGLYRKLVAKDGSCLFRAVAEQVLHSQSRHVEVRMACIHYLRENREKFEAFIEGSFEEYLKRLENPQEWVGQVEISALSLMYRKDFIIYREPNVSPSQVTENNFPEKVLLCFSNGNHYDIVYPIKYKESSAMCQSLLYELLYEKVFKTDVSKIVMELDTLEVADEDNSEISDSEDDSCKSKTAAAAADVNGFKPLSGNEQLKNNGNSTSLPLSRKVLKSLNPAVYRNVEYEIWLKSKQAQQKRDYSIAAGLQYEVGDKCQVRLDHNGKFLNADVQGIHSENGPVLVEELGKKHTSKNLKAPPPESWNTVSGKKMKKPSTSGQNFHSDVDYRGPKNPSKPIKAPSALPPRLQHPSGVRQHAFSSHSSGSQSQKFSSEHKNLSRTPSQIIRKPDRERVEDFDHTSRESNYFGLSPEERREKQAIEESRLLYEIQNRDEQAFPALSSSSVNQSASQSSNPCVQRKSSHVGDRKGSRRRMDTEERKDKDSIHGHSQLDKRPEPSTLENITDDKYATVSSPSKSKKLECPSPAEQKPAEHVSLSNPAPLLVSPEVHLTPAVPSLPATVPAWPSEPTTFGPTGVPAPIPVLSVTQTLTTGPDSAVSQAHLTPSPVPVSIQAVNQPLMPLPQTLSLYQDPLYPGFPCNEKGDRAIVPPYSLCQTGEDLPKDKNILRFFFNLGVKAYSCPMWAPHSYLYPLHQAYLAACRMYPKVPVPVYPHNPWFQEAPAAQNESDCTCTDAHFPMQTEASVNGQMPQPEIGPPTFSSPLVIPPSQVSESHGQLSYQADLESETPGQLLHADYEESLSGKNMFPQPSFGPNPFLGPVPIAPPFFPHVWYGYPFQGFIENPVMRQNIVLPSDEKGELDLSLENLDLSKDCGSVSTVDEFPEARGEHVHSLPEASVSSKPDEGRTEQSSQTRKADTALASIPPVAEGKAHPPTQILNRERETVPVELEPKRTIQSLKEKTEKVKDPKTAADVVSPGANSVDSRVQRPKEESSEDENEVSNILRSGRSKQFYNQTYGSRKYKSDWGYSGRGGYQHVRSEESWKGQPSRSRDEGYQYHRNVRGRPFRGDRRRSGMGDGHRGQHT
How it was run: as §1

[9] = target: T5, OTUD5 (UniProt Q96G74)
T5 sequence (whole entry): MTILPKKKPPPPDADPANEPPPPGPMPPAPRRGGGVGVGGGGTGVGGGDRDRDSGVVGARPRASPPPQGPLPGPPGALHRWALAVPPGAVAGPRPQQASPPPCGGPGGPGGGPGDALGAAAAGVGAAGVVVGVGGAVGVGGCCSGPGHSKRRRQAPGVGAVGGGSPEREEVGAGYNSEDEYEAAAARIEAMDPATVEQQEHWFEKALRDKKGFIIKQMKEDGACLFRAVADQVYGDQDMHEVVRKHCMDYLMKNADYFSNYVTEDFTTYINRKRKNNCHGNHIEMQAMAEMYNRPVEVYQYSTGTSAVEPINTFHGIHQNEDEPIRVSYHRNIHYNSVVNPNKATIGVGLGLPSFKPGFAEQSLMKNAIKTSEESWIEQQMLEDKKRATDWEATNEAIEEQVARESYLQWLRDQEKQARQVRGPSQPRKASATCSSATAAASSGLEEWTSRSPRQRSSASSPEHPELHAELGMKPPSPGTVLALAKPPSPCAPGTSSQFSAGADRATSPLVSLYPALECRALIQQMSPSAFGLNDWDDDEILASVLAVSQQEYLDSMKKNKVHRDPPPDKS
How it was run: as §1

Measured: log2 ratio of Biotin-Ahx-Ub-VS probe labelling

Chain of ATXN3 (P54252 whole entry): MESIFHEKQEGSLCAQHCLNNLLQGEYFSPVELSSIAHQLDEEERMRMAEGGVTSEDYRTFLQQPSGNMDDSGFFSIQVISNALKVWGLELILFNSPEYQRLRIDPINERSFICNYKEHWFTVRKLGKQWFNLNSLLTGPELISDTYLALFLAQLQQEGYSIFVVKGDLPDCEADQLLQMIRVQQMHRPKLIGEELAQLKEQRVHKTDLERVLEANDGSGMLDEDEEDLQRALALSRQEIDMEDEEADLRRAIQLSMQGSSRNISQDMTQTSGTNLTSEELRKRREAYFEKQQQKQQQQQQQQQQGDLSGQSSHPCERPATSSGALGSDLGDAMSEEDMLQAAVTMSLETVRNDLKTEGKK
Chain of OTUB1 (Q96FW1 whole entry): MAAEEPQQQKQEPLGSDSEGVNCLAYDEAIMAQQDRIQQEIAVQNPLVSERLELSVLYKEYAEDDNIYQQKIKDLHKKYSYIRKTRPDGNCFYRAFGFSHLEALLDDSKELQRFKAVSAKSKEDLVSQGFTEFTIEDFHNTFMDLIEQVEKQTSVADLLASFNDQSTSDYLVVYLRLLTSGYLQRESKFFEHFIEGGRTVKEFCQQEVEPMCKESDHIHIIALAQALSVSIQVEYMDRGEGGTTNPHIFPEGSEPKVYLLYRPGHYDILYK
Chain of EIF3F (O00303 whole entry): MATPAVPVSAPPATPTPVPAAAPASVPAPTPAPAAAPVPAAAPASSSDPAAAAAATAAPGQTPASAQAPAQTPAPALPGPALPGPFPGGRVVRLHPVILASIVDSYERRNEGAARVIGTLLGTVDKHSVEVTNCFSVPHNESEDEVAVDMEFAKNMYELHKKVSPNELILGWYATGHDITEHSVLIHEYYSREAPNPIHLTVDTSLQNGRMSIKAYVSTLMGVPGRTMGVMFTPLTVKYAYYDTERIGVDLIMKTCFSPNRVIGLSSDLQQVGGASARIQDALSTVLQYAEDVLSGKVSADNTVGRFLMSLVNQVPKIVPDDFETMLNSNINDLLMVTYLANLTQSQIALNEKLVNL
Chain of EIF3H (O15372 whole entry): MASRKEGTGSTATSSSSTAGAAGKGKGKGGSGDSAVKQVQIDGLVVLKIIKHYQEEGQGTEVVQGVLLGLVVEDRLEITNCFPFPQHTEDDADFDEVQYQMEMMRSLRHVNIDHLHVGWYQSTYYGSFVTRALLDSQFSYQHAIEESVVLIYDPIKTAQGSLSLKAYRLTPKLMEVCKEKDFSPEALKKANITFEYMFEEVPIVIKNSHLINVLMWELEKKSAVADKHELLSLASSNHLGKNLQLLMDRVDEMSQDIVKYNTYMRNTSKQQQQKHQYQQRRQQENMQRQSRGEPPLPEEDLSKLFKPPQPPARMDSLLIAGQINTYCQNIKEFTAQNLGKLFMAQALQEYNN

O=C(CCl)N1CCOCCC1c1ccccc1 (centres undefined)
inactive: [1] -0.00764 | [2] 0.117 | [3] -0.446 | [4] -0.267 | [5] 0.204 | [6] 0.0466 | [7] -0.0821 | [8] -0.0459 | [9] 0.0776
